PubChem BioAssay
Inconclusive results are not listed. Activity calls are given as the source filed them. Cut-off not given; nearly all actives show AC50 up to about 26 µM.

Assay: viability loss in pontine glioma line – cell-based, SU-DIPG-XXV, MIPE5.0, CellTiter-Glo, qHTS, dose response (AID 1347065);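 further: cells exposed to compound for 48 hours before ATP readout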
Details: CellTiter-Glo ATP luminescence
In the case of CONC(=O)Nc1ccc(-c2sc3c(c2CN(C)C)c(=O)n(-c2ccc(OC)nn2)c(=O)n3Cc2c(F)cccc2F)cc1, the outcome is reported as “inactive”. With Cc1c(C(=O)Nc2ccc(Oc3ccnc4[nH]cc(-c5ccccc5)c34)c(F)c2)c(=O)n(-c2ccc(F)cc2)n1C the AC50 was 5.25 µM (active). With Cc1ccc(NC(=O)[C@H]2CCCN(C(=O)c3c(C)cccc3F)[C@H]2c2ccc(NC3CCCC3)cc2)cc1C(F)(F)F the outcome was “inactive”. For CC(C)NC(=O)COc1cccc(-c2nc(Nc3ccc4[nH]ncc4c3)c3ccccc3n2)c1, the AC50 was 5.25 µM (active). For Cc1cc(C(=O)Nc2cc(Oc3ccc4nc(NC(=O)C5CC5)cn4n3)ccc2C)n(C)n1, the AC50 was 5.9 µM (active). For CC1(C)CCC2(CC1)N[C@@H](C(=O)N[C@@H]1CC[C@@H](C(N)=O)OC1)[C@H](c1ccnc(Cl)c1F)[C@]21C(=O)Nc2cc(Cl)ccc21, the AC50 was 16 µM (active). For c1cn2cc(-c3ccc4cn[nH]c4c3)nc(Nc3ccc(N4CCOCC4)cc3)c2n1, the AC50 was 6.61 µM (active). For NC(=S)N/N=C/c1ncccc1N, the AC50 was 16.6 µM (active). For O=C(NC[C@H](O)CN1CCc2ccccc2C1)c1ccnc(NC2CCC2)c1, the outcome was “inactive”. In the case of CC(C)C(N)C(=O)OCC(CO)OCn1cnc2c(=O)[nH]c(N)nc21 (stereo not drawn), the outcome is reported as “inactive”. For OC(c1ccc(-c2ccc(CN3CCN(Cc4ccncc4)CC3)cc2)c(F)c1)(C(F)(F)F)C(F)(F)F, the outcome was “inactive”. With Cc1cc(O)c(-c2ccc([C@@H](C)CN(C)C)cc2)c2c1[nH]c(=O)c1sccc12 the AC50 was 0.332 µM (active). With Cc1c(NC(=O)c2cc(C(N)=O)nc3cc(F)ccc23)c(C(F)(F)F)nn1Cc1ccc(C(C)(C)C)cc1 the AC50 was 20.9 µM (active).
